The text below walks through data of PubChem BioAssay (NCATS).

Active and inactive are the calls of the source. Where a call stands in place of a potency, no number is given. Calls come from the whole dose curve; as a rule, active = well fitted curve in the direction sought with a large enough effect; inconclusive = small, poorly fitted or top-dose-only effect, or another doubt; inactive = no such curve, though single readings can be large or run the other way. Square brackets hold non-standard residues; d marks the D form. Peptide text beside a SMILES is read from it. ξ: configuration not given here. ξL = CC(C)CC(N)C(=O)O

The target of this experiment is Luciferin 4-monooxygenase (Photinus pyralis) (UniProt P08659). The experiment can be described thus: Firefly luciferase counterscreen qHTS: Assay Interference Panel against the NCATS CANVASS Library (AID 1347363). Particulars: purified firefly luciferase, luminescence inhibition, 5 min; series mostly up to 57.5 µM. The method in brief: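 Purified P. pyralis luciferase (0.04 ug/mL, 4x reagent) added to Tris-acetate buffer with 0.013 mM D-luciferin, 0.013 mM ATP and 13.3 mM Mg-acetate; compounds preincubated 15 min, then luminescence read after 5 min, RT.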
Chain of Luciferin 4-monooxygenase (Photinus pyralis) (P08659 whole entry, looked up): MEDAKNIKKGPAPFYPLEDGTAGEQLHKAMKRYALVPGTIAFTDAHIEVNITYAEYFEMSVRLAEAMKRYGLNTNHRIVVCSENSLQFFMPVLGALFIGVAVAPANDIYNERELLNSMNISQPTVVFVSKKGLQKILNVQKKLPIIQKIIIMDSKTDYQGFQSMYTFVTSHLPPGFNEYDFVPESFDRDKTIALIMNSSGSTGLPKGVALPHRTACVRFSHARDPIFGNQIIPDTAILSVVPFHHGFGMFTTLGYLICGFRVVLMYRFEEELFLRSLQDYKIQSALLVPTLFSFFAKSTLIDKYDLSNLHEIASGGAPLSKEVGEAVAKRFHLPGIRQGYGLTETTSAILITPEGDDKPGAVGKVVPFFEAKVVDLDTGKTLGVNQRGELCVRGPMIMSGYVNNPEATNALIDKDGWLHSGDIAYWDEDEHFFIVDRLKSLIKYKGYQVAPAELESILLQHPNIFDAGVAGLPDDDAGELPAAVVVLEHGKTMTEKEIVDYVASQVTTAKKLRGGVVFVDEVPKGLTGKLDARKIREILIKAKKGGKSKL
In the case of `O[C@H]1C=C2[C@H]3CN(Cc4cc5c(cc43)OCO5)[C@H]2C[C@@H]1O`, the Potency entry was “inactive”.
The value for `CC[C@@H](c1cc(OC)c(OC)cc1OC)[C@H](C)[C@@H](/C(C)=C/c1cc(OC)c(OC)cc1OC)c1cc(OC)c(OC)cc1OC` was “inactive”; that for `C/C=C/c1cc2c(c(=O)o1)C(=O)[C@@H](O)[C@H](C)O2` was “inactive”.
In the case of `CC[C@@H](C)[C@H]1NC(=O)C(CC(C)C)NC(=O)[C@@H](CC(C)C)NC(=O)[C@H](Cc2c[nH]c3ccccc23)NC(=O)CNC(=O)[C@@H](CC(N)=O)NC1=O` (stereo partly drawn) (cyclo(GW[dL][ξL][dI][dN])), the Potency entry is “inactive”.
The value for `CN1CCc2cc3c(c4c2C1(C)C(=O)c1cc(O)ccc1-4)OCO3` (stereo not drawn) was “inactive”.
As for `COc1cc2c(cc1OC)[C@@H](c1ccc3c(c1)OCO3)C(C)[C@@H](C)C2=O` (stereo partly drawn), the Potency result is “inactive”.
The entry for `CC(C)[C@@H]1CC(=O)c2coc3c2[C@H]1C[C@@H](C)C3=O` is “inactive”.
With `COC(=O)[C@@]1(C)CCC[C@]2(C)c3cc(OC)ccc3CC[C@@H]12`, the Potency result is “inactive”.
For the compound `COc1cc2ccc(=O)oc2c(O)c1O[C@@H]1O[C@H](CO)[C@@H](O)[C@H](O)[C@H]1O`, the Potency entry was “inactive”.
`CC[C@H]1[C@@H](C)[C@@H](c2cc(OC)c(OC)cc2OC)[C@H](C)[C@@H](c2cc(OC)c(OC)cc2OC)[C@@]12C=C(OC)C(=O)C=C2OC`: the Potency entry was “inactive”.
On to `O=C1CCC(=O)N(O)CCCCCNC(=O)CCC(=O)N(O)CCCCCNC(=O)CCC(=O)N(O)CCCCCN1`, for which the Potency entry was “inactive”.
Regarding `C=C1C[C@H]2O[C@@H]3[C@@H]4[C@H](CC[C@@](C)(O)[C@@H]42)[C@H](C)COC3(C)[C@@H](OC(=O)CCCCCCC)C[C@H]1O` (stereo partly drawn), the Potency entry was “inactive”.
As to `CC1=C(C)C(=O)OC(C(C)C2(O)CCC3C4C5OC5C5(O)CC=CC(=O)C5(C)C4CCC32C)C1` (stereo not drawn), the Potency entry was “inactive”.
For the compound `C[C@H](CCC(O)C(C)(O)CO)[C@@]1(O)CC[C@@]2(C)C3=C(CC[C@@]21C)[C@@]1(C)CCC(OC(=O)CCC(=O)O)C(C)(C)[C@@H]1CC3` (stereo partly drawn), the Potency result was “inactive”.
As to `COc1cc(C2C3=C(Cc4cc5c(cc42)OCO5)C(=O)OC3)cc(OC)c1OC` (stereo not drawn), the Potency result is “inactive”.
The entry for `CO[C@@H]1[C@H](O)[C@@H](C)O[C@@H](OC[C@@H]2C(C)OC(=O)/C=C/[C@H](C)C(O[C@@H]3O[C@H](C)CC4(OC(=O)O[C@@H]4C)C3O)[C@@H](C)CC(C)C(=O)/C=C/[C@H]3OC23)[C@@H]1OC` (stereo partly drawn) is “inactive”.
Consider `C=C[C@@](C)(O)CC[C@@H]1[C@@]2(C)CCCC(C)(C)[C@@H]2CC[C@@]1(C)O`, for which the Potency result was “inactive”.
With `COc1ccc([C@@H]2c3cc4c(cc3C(=O)[C@H](C)C2C)OCO4)cc1OC` (stereo partly drawn), the Potency result is “inactive”.
The value for `C/C(=C\[C@H](C)C(=O)C[C@H](O)CC1CC(=O)NC(=O)C1)[C@@H]1OC(=O)CCCC/C=C/[C@@H](O)C[C@@H]1C` was “inactive”.
As to `CC1=C[C@H]2[C@H]3C(=O)C(c4ccc(O)cc4)=C[C@@]3(c3ccc(O)cc3)[C@@H]1C(=O)[C@]2(C)O`, the Potency entry was “inactive”.
Consider `C=C1C(=O)O[C@H]2[C@H]1CCC(C)=C1CC[C@@](C)(O)[C@@H]12`, for which the Potency result is “inactive”.
In the case of `C/C(=C\[C@H](C)C(=O)/C=C/CC1CC(=O)NC(=O)C1)[C@@H]1OC(=O)CCCC/C=C/[C@H](O)[C@@H](O)[C@@H]1C`, the Potency result is “inactive”.
With `C[C@H](c1cnc(N)[nH]1)c1ccc(O)c2[nH]cc(-c3cnc(-c4c[nH]c5ccccc45)c(=O)[nH]3)c12`, the Potency entry was “inactive”.
The entry for `COc1ccc([C@@H]2c3cc4c(cc3C[C@H](C)C2C)OCO4)cc1OC` (stereo partly drawn) is “inactive”; for `CC[C@@H]1[C@H](C)[C@H](c2cc(OC)c(OC)cc2OC)[C@@H](C)[C@H](c2cc(OC)c(OC)cc2OC)[C@]12C=C(OC)C(=O)C=C2OC` it is “inactive”.
Turning to `C[C@H]1CCC2(OC1)O[C@H]1C[C@H]3[C@@H]4CC(=O)[C@]5(O)C[C@H](O)CC[C@@]5(C)[C@H]4CC[C@@]3(C)[C@H]1[C@H]2C` (stereo partly drawn), the Potency result was “inactive”.
Turning to `C/C1=C/[C@@H](C)[C@H](O)C/C=C/CC/C=C/C(=O)O[C@@H]1[C@H](C)C(=O)CCCC1CC(=O)NC(=O)C1`, the Potency entry was “inactive”.
For the compound `C=C1C[C@H]2O[C@@H]3[C@@H]4[C@H](CC[C@@](C)(O)[C@@H]42)[C@H](C)COC3(C)[C@@H](OC(=O)CCCCCCC)CC1=O` (stereo partly drawn), the Potency result was “inactive”.
